Among the data in PubChem BioAssay (NCI) are growth values, retold here.

Structures are written as SMILES. The panel holds about 83,000 compounds, 20% with a hit somewhere; the sample as a whole holds those more often.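 Interpretation: 100, growth as untreated; towards 0, rising growth inhibition; 0, no net growth; 0 to -100, cell death. Compounds scoring below 10 were considered active.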 Values without a mark were called inactive. Calls of active or inactive are those of the source.

Some test systems named below: RPMI-8226 leukemia; OVCAR-8 ovarian; OVCAR-5 ovarian; OVCAR-4 ovarian; SK-OV-3 ovarian; IGROV1 ovarian; OVCAR-3 ovarian; HS 578T breast; NCI/ADR-RES ovarian; T-47D breast; MDA-MB-435 melanoma; SW-620 colon; MCF7 breast; HCT-116 colon; HCC-2998 colon; KM12 colon; MDA-MB-468 breast.
Common to all, as to assay: NCI-60 one-dose screen, 48 h (100 = growth as untreated, 0 = no growth, -100 = all killed)
What all share (settings): 10 µM unless noted

As to `O=C1C(=Nc2ccc(F)c(Cl)c2)c2cccc3cccc1c23`, the growth is 8.45% (active) in the experiment on RPMI-8226 leukemia; 3.58% (active) with OVCAR-8 ovarian; 94.7% in the experiment with OVCAR-5 ovarian; 86.1% with OVCAR-4 ovarian; 87.4% in the experiment on SK-OV-3 ovarian; 66.4% with IGROV1 ovarian. The growth in the experiment with OVCAR-3 ovarian was 25.3%; in the experiment with HS 578T breast it was 89.9%; in the experiment on NCI/ADR-RES ovarian, 84.1%; with T-47D breast, 45.3%; in the experiment with MDA-MB-435 melanoma, -42% (active); in the experiment with SW-620 colon, 35.8%. In addition, the growth in the experiment on MCF7 breast is 16.1%; in the experiment with HCT-116 colon it was 19%; in the experiment on HCC-2998 colon, 108%; in the experiment with KM12 colon it was 55%; in the experiment with MDA-MB-468 breast, 88.4%.
For the compound `CC(=O)N1CCN(Cc2ccc3c(NNC(=O)c4cnccn4)nc4cc(F)ccc4n23)CC1`, the growth with RPMI-8226 leukemia was 25.7%; in the experiment on OVCAR-5 ovarian, 50.1%; with OVCAR-4 ovarian it was 32.6%; in the experiment with SK-OV-3 ovarian, 25%; in the experiment with IGROV1 ovarian, 28.2%; in the experiment with OVCAR-3 ovarian it was 56.7%. Besides, the growth in the experiment with HS 578T breast was 56.3%; in the experiment on NCI/ADR-RES ovarian it was 7.69% (active); with T-47D breast it was 16.4%; in the experiment on MDA-MB-435 melanoma, 37.4%; in the experiment with SW-620 colon it was 38.8%; in the experiment with MCF7 breast, 16.4%. The growth is 19.5% in the experiment on HCT-116 colon, 61.3% with HCC-2998 colon, 32.6% in the experiment on KM12 colon and 6.88% (active) in the experiment with MDA-MB-468 breast.
Turning to `CN1CCN(c2ccc3c(c2)nc(NNC(=O)c2ncccn2)c2cccn23)CC1`, the growth is 28.4% in the experiment on RPMI-8226 leukemia; -62.9% (active) in the experiment with OVCAR-5 ovarian; -41.7% (active) in the experiment on OVCAR-4 ovarian; -13.2% (active) in the experiment with SK-OV-3 ovarian; 11.3% in the experiment on IGROV1 ovarian; -22.8% (active) in the experiment with OVCAR-3 ovarian. The growth was 26.5% in the experiment with HS 578T breast; -22.3% (active) in the experiment with T-47D breast; -45.7% (active) with MDA-MB-435 melanoma; -6.01% (active) in the experiment on SW-620 colon; -17.6% (active) in the experiment on MCF7 breast; 0.844% (active) in the experiment with HCT-116 colon. For the same compound, the growth with HCC-2998 colon is -87.7% (active); with KM12 colon it was -14.2% (active); in the experiment on MDA-MB-468 breast it was -42.8% (active).
On to `O=C(Nc1ccc(C(F)(F)F)cc1)Nc1ccc2oc(=O)ccc2c1`, for which the growth in the experiment with RPMI-8226 leukemia is -20.4% (active); in the experiment with OVCAR-8 ovarian it was 15.7%; in the experiment with OVCAR-5 ovarian, 39.5%; with OVCAR-4 ovarian it was 41.7%; with SK-OV-3 ovarian, 16%; in the experiment with IGROV1 ovarian, 33%. The growth is 26.7% in the experiment with OVCAR-3 ovarian; 49.7% in the experiment on HS 578T breast; 12.4% in the experiment with NCI/ADR-RES ovarian; 19% in the experiment on T-47D breast; 24.1% in the experiment on MDA-MB-435 melanoma; 31.2% in the experiment on SW-620 colon. Besides, the growth is 2.63% (active) in the experiment with MCF7 breast; 8.31% (active) in the experiment with HCT-116 colon; 32.5% in the experiment on HCC-2998 colon; 16% with KM12 colon; 5% (active) in the experiment on MDA-MB-468 breast.
As for `COc1ccc(-c2nnc3ccc(N/N=C/c4ccc(C)cc4)nn23)cc1`, the growth in the experiment with RPMI-8226 leukemia was 94%; in the experiment on OVCAR-8 ovarian, 41.4%; with OVCAR-5 ovarian, 115%; in the experiment with OVCAR-4 ovarian, 36.9%; in the experiment with SK-OV-3 ovarian, 79.8%; in the experiment with IGROV1 ovarian it was 100%. Moreover, the growth with OVCAR-3 ovarian was 15.6%; with HS 578T breast it was 29.1%; with NCI/ADR-RES ovarian, 25.8%; with T-47D breast, 76%; in the experiment on MDA-MB-435 melanoma it was 64.7%; in the experiment with SW-620 colon, 92.1%. The growth in the experiment on MCF7 breast is 57.2%; in the experiment with HCT-116 colon, 78.8%; with HCC-2998 colon it was 79.1%; in the experiment with KM12 colon it was 68.1%; in the experiment on MDA-MB-468 breast, 89.4%.
Turning to `O=C(Cn1c(/C=C/c2cccc([N+](=O)[O-])c2)nc2ccccc2c1=O)Nc1ccccc1`, the growth in the experiment on RPMI-8226 leukemia is 113%; with OVCAR-8 ovarian, 35.7%; in the experiment on OVCAR-5 ovarian, 104%; in the experiment on OVCAR-4 ovarian, 98%; with SK-OV-3 ovarian, 49.4%; with IGROV1 ovarian it was 106%. Besides, the growth in the experiment with OVCAR-3 ovarian was 54.6%; in the experiment with HS 578T breast, 87.2%; with NCI/ADR-RES ovarian, 65%; in the experiment on T-47D breast, 82.6%; in the experiment on MDA-MB-435 melanoma, 94.3%; with SW-620 colon, 91.2%. The growth in the experiment with MCF7 breast was 42.2%; in the experiment with HCT-116 colon, 57.6%; in the experiment with HCC-2998 colon, 120%; in the experiment on KM12 colon it was 74.6%; in the experiment on MDA-MB-468 breast, 98.9%.
With `Cc1cnc(C(=O)NNc2nc3cc(F)ccc3n3c(C(=O)N4CC5CC(C4)N5)ccc23)cn1`, the growth in the experiment with RPMI-8226 leukemia is 48.1%; in the experiment on OVCAR-8 ovarian, 20.2%; in the experiment with OVCAR-5 ovarian, 48.7%; with OVCAR-4 ovarian, 38.4%; in the experiment with SK-OV-3 ovarian it was 25.8%; in the experiment with IGROV1 ovarian it was 39.9%. For the same compound, the growth was 67% with NCI/ADR-RES ovarian; 32.1% in the experiment on T-47D breast; 32% in the experiment with SW-620 colon; 18.7% in the experiment with MCF7 breast; 17.5% in the experiment on HCT-116 colon; 58.7% with HCC-2998 colon. In addition, the growth with KM12 colon was 39.8%; in the experiment with MDA-MB-468 breast, 13.8%.
Regarding `Nc1n[nH]c2cccc(C#Cc3cccc(NC(=O)c4cccc(Cl)c4)c3)c12`, the growth in the experiment with RPMI-8226 leukemia was 29.9%; in the experiment with OVCAR-5 ovarian it was 53.2%; in the experiment with OVCAR-4 ovarian it was 39.9%; in the experiment on SK-OV-3 ovarian, 15.7%; in the experiment with IGROV1 ovarian, 21.6%; in the experiment on OVCAR-3 ovarian, 43.3%. The growth is 43.2% in the experiment on HS 578T breast; 25.6% with NCI/ADR-RES ovarian; 7.26% (active) in the experiment with T-47D breast; 22.7% with MDA-MB-435 melanoma; 42.1% in the experiment on SW-620 colon; 15.9% in the experiment on MCF7 breast. Moreover, the growth with HCT-116 colon was 12.3%; in the experiment with HCC-2998 colon, 30.4%; in the experiment on KM12 colon, 20.2%; in the experiment on MDA-MB-468 breast, 46%.
For `O=C(NNc1nc2cc(F)ccc2n2c(C(=O)N3CCN(C4CC4)CC3)ccc12)c1ncccn1`, the growth in the experiment on RPMI-8226 leukemia is 25.1%; in the experiment with OVCAR-8 ovarian, 22.1%; in the experiment with OVCAR-5 ovarian, 38.4%; in the experiment with OVCAR-4 ovarian, 29.5%; with SK-OV-3 ovarian, 22.1%; in the experiment with IGROV1 ovarian, 30.4%. The growth in the experiment on OVCAR-3 ovarian was 57.7%; in the experiment on NCI/ADR-RES ovarian, 16.6%; with T-47D breast, 27.3%; in the experiment on MDA-MB-435 melanoma, 41.2%; in the experiment with SW-620 colon it was 34.6%; with MCF7 breast, 15.3%. The growth with HCT-116 colon was 20.5%; with HCC-2998 colon, 63.8%; with KM12 colon it was 35.7%; with MDA-MB-468 breast, 14.1%.
